The supplement of paper PMC10849652
Of roughly 7,900 targets only a part is listed; those with a hit were picked by preference. About 0.6% of all pairs of compound and target were hits. Unmarked numbers belong to inactive results.

Tests used:
Assay in all cases: log2 fold change, soluble protein after heating vs DMSO (PISA); higher = thermal stabilisation; K562 cells, 10 uM, 30 min; active = over 0.2 and 3.5 SD of the protein, either way, in both replicates (recomputed)
[1] = compound: C1COCCN1CCN2C3=CC=CC=C3N=C2NC(=O)C4=CC(=CC=C4)[N+](=O)[O-] [IRAK-1-4 Inhibitor I]
Method in brief: (§1)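 K562 cells at 2×10^6 cells/mL were treated with 10 μM compound for 30 min. Aliquots were heated for 3 min across 48°C-58°C, pooled, and extracted in PBS with 0.5% NP-40 at 4°C; soluble protein was the supernatant after 21,000xg for 90 min. Soluble protein was quantified by TMTpro 16plex LC-MS/MS with channel sums equalised, and reported as log2 fold change in thermal stability against DMSO controls, with values from duplicates.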

[2] = compound: C=CC(=O)N1CCC[C@@H](n2nc(-c3ccc(Oc4ccccc4)cc3)c3c(N)ncnc32)C1 [ibrutinib]
Method in brief: as §1

[3] = compound: CC(=O)c1cnc2ccc(-c3cc(Cl)c(O)c(Cl)c3)nc2c1N[C@H]1CC[C@H](CN(C)C)CC1
Method in brief: as §1

[4] = compound: CC(C)(C)Cn1c(N)nc2ccc(-c3[nH]c(C(C)(C)C)nc3-c3ccc(F)cc3)nc21 [ralimetinib]
Method in brief: as §1

[5] = compound: CC(C)(O)CC(=O)NCCn1ccc2ncnc(Nc3ccc(Oc4cccc(C(F)(F)F)c4)c(Cl)c3)c21
Method in brief: as §1

[6] = compound: CC(C)C1=C2N=C(C=C(N2N=C1)NCC3=CC=CC=C3)NCCCCCCN
Method in brief: as §1

[7] = compound: CC(C)C[C@@H](C=O)NC(=O)[C@H](CC(C)C)NC(=O)[C@H](CC(C)C)NC(=O)OCc1ccccc1
Method in brief: as §1

[8] = compound: CC(C)N(C[C@H]1O[C@@H](n2cnc3c(N)ncnc32)[C@H](O)[C@@H]1O)[C@H]1C[C@@H](CCc2nc3cc(C(C)(C)C)ccc3[nH]2)C1 [pinometostat]
Method in brief: as §1

[9] = compound: CC1=C(C(CC(=O)N1)C2=CC=C(C=C2)C(F)(F)F)C(=O)NC3=C(C=C4C(=C3)C=NN4)F
Method in brief: as §1

[10] = compound: CC1=C(C2=C(C=C1)C(=O)C3=CC=CC=C3N2CCCN)C
Method in brief: as §1

[11] = compound: CC1=C(C=C(C=C1)NC(=O)C2=CC(=CC=C2)C(C)(C)C#N)NC3=CC4=C(C=C3)N=CN(C4=O)C
Method in brief: as §1

[12] = compound: CC1=C(C=C(C=C1)NC(=O)C2=CC(=CC=C2)N(C)C)NC(=O)C3=CC=C(C=C3)O
Method in brief: as §1

[13] = compound: CC1=CC=C(C=C1)SC2=C3C=C(SC3=CN=C2)C(=O)N
Method in brief: as §1

[14] = compound: CC1=NC(=CC=C1)C2=C(N=C(N2)C(C)(C)C)C3=CC4=NC=CN=C4C=C3
Method in brief: as §1

[15] = compound: CCCCN(Cc1ccc(C(=O)NO)cc1)C(=O)Nc1ccccc1 [Nexturastat A]
Method in brief: as §1

[16] = compound: CCCS(=O)(=O)Nc1ccc(F)c(C(=O)c2c[nH]c3ncc(-c4ccc(Cl)cc4)cc23)c1F [vemurafenib]
Method in brief: as §1

[17] = compound: CCCS(=O)(=O)Nc1ccc(F)c(C(=O)c2c[nH]c3ncc(Cl)cc23)c1F
Method in brief: as §1

[18] = compound: CCCc1cc(C)[nH]c(=O)c1CNC(=O)c1cc(-c2ccnc(N3CCN(C)CC3)c2)cc2c1cnn2C(C)C
Method in brief: as §1

[19] = compound: CCN(CC)Cc1ccc2cc(COC(=O)Nc3ccc(C(=O)NO)cc3)ccc2c1 [givinostat]
Method in brief: as §1

[20] = compound: CCN(CCCOc1ccc2c(Nc3cc(CC(=O)Nc4cccc(F)c4)[nH]n3)ncnc2c1)CCOP(=O)(O)O [barasertib]
Method in brief: as §1

UniProt P15531, sequence (P15531 whole entry, looked up): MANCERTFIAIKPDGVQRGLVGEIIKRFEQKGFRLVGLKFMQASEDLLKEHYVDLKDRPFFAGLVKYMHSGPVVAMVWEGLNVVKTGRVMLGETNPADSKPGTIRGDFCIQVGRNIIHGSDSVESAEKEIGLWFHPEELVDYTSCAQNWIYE
UniProt Q9BV86, sequence (Q9BV86 whole entry, looked up): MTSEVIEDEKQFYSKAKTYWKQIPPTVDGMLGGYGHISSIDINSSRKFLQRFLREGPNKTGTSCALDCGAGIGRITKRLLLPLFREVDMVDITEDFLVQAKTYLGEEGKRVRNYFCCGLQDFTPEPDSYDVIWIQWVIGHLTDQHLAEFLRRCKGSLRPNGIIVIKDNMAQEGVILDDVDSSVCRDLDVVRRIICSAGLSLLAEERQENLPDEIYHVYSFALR
UniProt Q9BW27, sequence (Q9BW27 whole entry, looked up): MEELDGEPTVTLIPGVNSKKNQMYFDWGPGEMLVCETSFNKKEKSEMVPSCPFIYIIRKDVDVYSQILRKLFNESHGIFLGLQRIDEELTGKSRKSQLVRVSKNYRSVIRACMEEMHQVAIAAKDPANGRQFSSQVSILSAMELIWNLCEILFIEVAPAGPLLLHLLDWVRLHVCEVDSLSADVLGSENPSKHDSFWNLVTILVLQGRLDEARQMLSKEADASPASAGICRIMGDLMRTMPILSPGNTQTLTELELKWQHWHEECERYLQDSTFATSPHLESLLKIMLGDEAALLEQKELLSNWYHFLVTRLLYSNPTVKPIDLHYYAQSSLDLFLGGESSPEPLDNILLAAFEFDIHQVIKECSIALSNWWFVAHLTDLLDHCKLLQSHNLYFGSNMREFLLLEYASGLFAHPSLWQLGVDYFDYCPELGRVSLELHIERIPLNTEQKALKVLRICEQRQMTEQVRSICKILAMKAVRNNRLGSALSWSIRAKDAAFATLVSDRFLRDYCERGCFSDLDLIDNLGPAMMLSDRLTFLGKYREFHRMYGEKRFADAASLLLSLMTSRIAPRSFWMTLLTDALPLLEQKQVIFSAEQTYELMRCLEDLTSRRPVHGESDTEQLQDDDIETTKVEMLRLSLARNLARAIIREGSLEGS
UniProt P49914, sequence (P49914 whole entry, looked up): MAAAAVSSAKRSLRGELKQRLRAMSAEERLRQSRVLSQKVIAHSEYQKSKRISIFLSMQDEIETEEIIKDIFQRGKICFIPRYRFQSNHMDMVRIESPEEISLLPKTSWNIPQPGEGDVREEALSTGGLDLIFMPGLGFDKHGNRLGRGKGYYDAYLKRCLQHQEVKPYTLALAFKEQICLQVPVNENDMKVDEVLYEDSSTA
UniProt Q99747, sequence (Q99747 whole entry, looked up): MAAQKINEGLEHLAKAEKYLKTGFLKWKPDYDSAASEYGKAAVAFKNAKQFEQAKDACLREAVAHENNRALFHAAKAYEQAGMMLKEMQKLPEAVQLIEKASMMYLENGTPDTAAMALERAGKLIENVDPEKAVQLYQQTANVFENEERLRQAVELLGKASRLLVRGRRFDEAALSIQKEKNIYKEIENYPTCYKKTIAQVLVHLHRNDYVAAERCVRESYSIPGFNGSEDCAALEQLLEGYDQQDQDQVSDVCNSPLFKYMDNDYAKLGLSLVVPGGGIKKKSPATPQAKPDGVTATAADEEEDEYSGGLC
UniProt Q8TEM1, sequence (Q8TEM1 whole entry, looked up): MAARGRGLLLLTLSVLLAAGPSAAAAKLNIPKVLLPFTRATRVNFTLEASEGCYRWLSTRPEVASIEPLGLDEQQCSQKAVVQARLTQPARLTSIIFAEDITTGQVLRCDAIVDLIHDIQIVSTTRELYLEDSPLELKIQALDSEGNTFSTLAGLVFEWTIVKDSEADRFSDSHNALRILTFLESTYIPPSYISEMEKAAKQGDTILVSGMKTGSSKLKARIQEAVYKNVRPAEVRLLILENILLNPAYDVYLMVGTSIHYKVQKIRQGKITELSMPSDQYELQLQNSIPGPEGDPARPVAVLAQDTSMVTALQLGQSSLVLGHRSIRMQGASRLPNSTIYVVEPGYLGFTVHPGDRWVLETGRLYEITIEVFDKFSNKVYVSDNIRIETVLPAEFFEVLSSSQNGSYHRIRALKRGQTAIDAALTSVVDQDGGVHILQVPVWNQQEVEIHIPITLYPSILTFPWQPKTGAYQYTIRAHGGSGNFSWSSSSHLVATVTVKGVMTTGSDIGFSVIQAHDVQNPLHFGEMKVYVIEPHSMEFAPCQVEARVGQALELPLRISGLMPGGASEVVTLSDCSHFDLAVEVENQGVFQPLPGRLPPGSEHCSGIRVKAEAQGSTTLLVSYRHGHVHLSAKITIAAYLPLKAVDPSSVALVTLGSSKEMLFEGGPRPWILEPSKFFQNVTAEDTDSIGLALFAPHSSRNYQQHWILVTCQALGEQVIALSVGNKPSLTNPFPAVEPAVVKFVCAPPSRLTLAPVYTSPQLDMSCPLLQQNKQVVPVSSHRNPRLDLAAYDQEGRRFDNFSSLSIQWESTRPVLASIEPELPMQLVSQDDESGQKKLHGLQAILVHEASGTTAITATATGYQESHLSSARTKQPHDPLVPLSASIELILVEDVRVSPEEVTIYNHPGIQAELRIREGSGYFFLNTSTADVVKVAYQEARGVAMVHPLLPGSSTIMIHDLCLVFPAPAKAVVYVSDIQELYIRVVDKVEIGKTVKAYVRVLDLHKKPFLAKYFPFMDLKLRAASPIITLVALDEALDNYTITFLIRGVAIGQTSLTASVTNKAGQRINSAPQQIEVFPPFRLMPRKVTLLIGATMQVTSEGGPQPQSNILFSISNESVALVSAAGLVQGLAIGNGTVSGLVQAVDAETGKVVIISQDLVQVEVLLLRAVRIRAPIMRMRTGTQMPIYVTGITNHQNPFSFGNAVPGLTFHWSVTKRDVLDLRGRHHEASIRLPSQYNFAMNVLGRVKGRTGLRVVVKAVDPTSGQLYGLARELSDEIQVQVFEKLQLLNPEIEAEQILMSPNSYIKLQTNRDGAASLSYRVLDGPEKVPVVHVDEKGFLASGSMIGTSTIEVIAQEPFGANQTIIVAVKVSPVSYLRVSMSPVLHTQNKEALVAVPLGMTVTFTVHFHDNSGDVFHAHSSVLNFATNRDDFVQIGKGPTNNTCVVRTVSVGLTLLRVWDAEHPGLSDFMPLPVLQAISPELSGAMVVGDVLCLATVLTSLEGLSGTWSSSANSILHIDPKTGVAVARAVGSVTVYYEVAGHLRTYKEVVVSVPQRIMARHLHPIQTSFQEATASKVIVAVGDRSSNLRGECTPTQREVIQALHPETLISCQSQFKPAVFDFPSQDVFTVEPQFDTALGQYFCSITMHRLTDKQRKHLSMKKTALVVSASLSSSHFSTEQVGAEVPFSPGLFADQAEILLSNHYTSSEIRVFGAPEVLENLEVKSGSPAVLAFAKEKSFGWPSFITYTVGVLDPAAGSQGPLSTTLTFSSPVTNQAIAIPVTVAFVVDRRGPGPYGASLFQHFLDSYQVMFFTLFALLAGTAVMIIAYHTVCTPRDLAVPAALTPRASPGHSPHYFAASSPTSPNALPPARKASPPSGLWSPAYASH
UniProt Q9BUK6, sequence (Q9BUK6 whole entry, looked up): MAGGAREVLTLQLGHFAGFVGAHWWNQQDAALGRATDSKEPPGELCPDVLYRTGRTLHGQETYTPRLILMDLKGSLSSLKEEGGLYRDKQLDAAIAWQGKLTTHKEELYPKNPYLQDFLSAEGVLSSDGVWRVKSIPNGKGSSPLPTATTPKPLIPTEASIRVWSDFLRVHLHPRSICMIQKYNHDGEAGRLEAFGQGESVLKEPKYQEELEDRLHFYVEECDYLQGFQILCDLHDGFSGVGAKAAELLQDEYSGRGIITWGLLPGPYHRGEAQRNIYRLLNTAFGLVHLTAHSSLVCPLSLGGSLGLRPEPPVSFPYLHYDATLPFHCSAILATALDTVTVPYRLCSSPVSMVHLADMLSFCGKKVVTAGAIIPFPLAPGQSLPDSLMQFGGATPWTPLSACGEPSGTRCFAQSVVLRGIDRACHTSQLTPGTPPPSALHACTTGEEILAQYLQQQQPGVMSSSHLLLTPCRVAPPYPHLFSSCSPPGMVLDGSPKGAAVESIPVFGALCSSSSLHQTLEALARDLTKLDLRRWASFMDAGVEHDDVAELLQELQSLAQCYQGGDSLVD

Row | Target | log2 fold change [1] | log2 fold change [2] | log2 fold change [3] | log2 fold change [4] | log2 fold change [5] | log2 fold change [6] | log2 fold change [7] | log2 fold change [8] | log2 fold change [9] | log2 fold change [10] | log2 fold change [11] | log2 fold change [12] | log2 fold change [13] | log2 fold change [14] | log2 fold change [15] | log2 fold change [16] | log2 fold change [17] | log2 fold change [18] | log2 fold change [19] | log2 fold change [20]
1 | NUP210 (UniProt Q8TEM1) | 0.005 | -0.025 | -0.038 | -0.069 | -0.176 | -0.52 (active) | -0.007 | 0.001 | 0.026 | 0.047 | -0.029 | 0.052 | 0.084 | 0.035 | -0.08 | -0.002 | 0.058 | -0.05 | -0.017 | 0.029
2 | MTHFS (UniProt P49914) | -0.003 | -0.01 | -0.009 | -0.09 | -0.095 | -0.009 | 0.007 | -0.03 | -0.044 | 0.031 | 0.047 | -0.054 | -0.01 | 0.047 | -0.005 | -0.017 | 0.01 | -0.041 | -0.063 | 0.009
3 | NME1 isoform 2 (UniProt P15531) | 0.021 | 0.107 | -0.007 | -0.035 | 0.03 | 0.041 | 0.032 | -0.017 | -0.192 | 0.038 | -0.054 | 0.047 | 0.029 | -0.006 | -0.067 | -0.003 | -0.045 | -0.092 | -0.07 | -0.108
4 | NTMT1 (UniProt Q9BV86) | 0 | 0.011 | -0.046 | -0.02 | -0.053 | 0.095 | -0.052 | -0.029 | -0.082 | 0.157 | 0.05 | 0.037 | -0.003 | -0.034 | -0.042 | 0.062 | 0.012 | -0.073 | -0.066 | 0.019
5 | NAPG (UniProt Q99747) | -0.071 | -0.014 | -0.067 | -0.012 | -0.069 | -0.248 | 0.028 | 0.016 | 0 | 0.016 | 0.044 | -0.115 | 0.077 | 0.006 | 0.004 | 0.067 | 0.155 | 0.045 | 0.123 | 0.107
6 | MSTO1 (UniProt Q9BUK6) | 0.012 | 0.009 | -0.003 | -0.028 | -0.162 | -0.105 | -0.003 | -0.002 | -0.027 | 0.043 | -0.032 | -0.052 | -0.02 | 0.024 | -0.118 | 0.052 | 0.018 | -0.012 | 0.011 | 0.037
7 | NUP85 (UniProt Q9BW27) | -0.011 | -0.027 | -0.058 | -0.036 | -0.013 | -0.048 | -0.026 | -0.033 | 0.04 | 0.015 | -0.02 | 0.025 | 0.102 | -0.001 | -0.041 | 0.01 | 0.019 | -0.02 | 0.015 | 0.017
8 | MRPS5 (UniProt P82675) | -0.071 | 0.057 | -0.019 | 0 | -0.088 | -0.083 | 0.078 | 0.056 | -0.112 | -0.207 | 0.08 | -0.086 | -0.005 | 0.004 | 0.159 | -0.048 | 0.062 | 0.016 | 0.013 | 0.023
